# A number with no mark means an inactive call. Results filed as inconclusive are left out. Entries that show only a call come without a potency. The source made the active and inactive calls. Calls follow the shape of the dose curve; as a rule, active = well fitted curve in the direction sought with a large enough effect; inconclusive = small, poorly fitted or top-dose-only effect, or another doubt; inactive = no such curve, though single readings can be large; an effect the other way counts as inactive or inconclusive.
# Tests used:
# [1] = biological target: Glutathione peroxidase 1 (Homo sapiens) (UniProt P07203); test: Primary qHTS Assay for Inhibitors of Recombinant Selenoprotein Glutathione Peroxidase 1 (GPX1) (AID 1845191); also: nearly all actives have a fitted effect of over 65% in size
# Summary of the method: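 Recombinant GPX1 (10 nM final) was preincubated with compound for 30 min at room temperature, then reacted with 1 mM GSH, 0.5 mM CHP, 0.5 mM NADPH and 100 nM glutathione reductase; NADPH fluorescence (340/450 nm) was read at 0 and 15 min.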
# [2] = biological target: Phospholipid hydroperoxide glutathione peroxidase GPX4 (Homo sapiens) (UniProt P36969); test: Primary qHTS Assay for Inhibitors of Recombinant Selenoprotein Glutathione Peroxidase 4 (GPX4) (AID 1845192); also: nearly all actives have a fitted effect of over 65% in size; as to activity change, negative = inhibition: series mostly up to about 50 µM
# Summary of the method: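 GR-coupled readout: 100 nM GR, 1 mM GSH, 0.5 mM NADPH; NADPH fluorescence (ex 340/em 450 nm) read at t=0 and after 15 min RT. GPX4 200 nM, preincubated 30 min with compound; substrate 0.5 mM CHP.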
# [3] = biological target: Luciferin 4-monooxygenase (Photinus pyralis) (UniProt P08659); test: Primary firefly luciferase (FLuc) qHTS assay for identification of artifact compounds. (AID 1845220); also: nearly all actives have a fitted effect of over 60% in size; as to activity change, negative = inhibition: series mostly up to about 54 µM
# Summary of the method: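 qHTS, 15 min compound preincubation with substrate (10 uM luciferin, 10 uM ATP) at RT, then 10 nM FLuc; 5 min; luminescence; % inhibition vs no-enzyme/DMSO controls, 4-parameter Hill fit.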
# [4] = Primary fluorescence-based thiol-reactive (MSTI) qHTS assay for identification of artifact compounds. (AID 1845221); also: nearly all actives have a fitted effect of over 65% in size; also: potency is read from the fitted curve at half-maximal effect;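 as to activity change, negative = thiol reactive: series mostly up to about 54 µM; thiol-reactive compounds lower the probe fluorescence signal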
# Summary of the method: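 One-hour, room-temperature, dark incubation of compound with 4 uM MSTI in PBS (pH 7.4, 2% DMSO) precedes a fluorescence read at 525 nm excitation, 598 nm emission; Hill-equation fitting yields concentration-response values.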
# [5] = system: Nanoluciferase (engineered Oplophorus gracilirostris luciferase); test: Primary Nanoluciferase (NLuc) qHTS assay for identification of artifact compounds. (AID 1845222); also: series mostly up to about 54 µM
# Summary of the method: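 Luminescence read-out of secreted NLuc in S16 cell conditioned medium (1:55); compounds tested with 15 min RT preincubation, then Nano-Glo substrate 1:100, 5 min. % inhibition vs no-enzyme and DMSO controls, 4-parameter Hill fit.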
# Chain of Phospholipid hydroperoxide glutathione peroxidase GPX4 (Homo sapiens) (P36969 whole entry, looked up): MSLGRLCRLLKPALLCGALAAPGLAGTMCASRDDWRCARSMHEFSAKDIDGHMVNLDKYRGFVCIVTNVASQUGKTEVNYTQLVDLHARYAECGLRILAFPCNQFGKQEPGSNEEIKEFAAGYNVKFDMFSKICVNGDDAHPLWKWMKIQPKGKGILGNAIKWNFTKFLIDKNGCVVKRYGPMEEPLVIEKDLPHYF
# Chain of Glutathione peroxidase 1 (Homo sapiens) (P07203 whole entry, looked up): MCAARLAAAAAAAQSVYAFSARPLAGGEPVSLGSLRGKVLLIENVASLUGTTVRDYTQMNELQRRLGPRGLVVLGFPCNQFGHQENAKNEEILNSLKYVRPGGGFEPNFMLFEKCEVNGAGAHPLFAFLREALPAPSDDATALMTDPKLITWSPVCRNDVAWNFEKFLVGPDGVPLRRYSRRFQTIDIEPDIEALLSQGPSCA
structure (smiles),measurement,setting,value
C[C@@H]1O[C@@H](O[C@H]2[C@H](O[C@H]3CC[C@@]4(C)C(CC[C@]5(C)C4CC=C4C6CC(C)(C)CC[C@]6(C(=O)O[C@@H]6O[C@H](CO[C@@H]7O[C@H](CO)[C@@H](O[C@@H]8O[C@@H](C)[C@H](O)[C@@H](O)[C@H]8O)[C@H](O)[C@H]7O)[C@@H](O)[C@H](O)[C@H]6O)CC[C@]45C)[C@]3(C)CO)OC[C@H](O)[C@@H]2O)[C@H](O)[C@H](O)[C@H]1O (some centres undefined),outcome,[1],inactive [at 9.52 µM]
same,"activity change, negative = inhibition",[2],-7.52% [at 9.73 µM]
same,outcome,[3],inactive [at 11.6 µM]
same,"activity change, negative = thiol reactive",[4],181% [at 11.5 µM]
C/C=C/C1=CC2=CC(=O)C(C)(O)C(OC(=O)c3c(C)cc(O)cc3O)C2CO1 (centres undefined),Potency,[1],inactive
same,Potency,[2],inactive
same,Potency,[3],inactive
same,Potency,[4],inactive
same,Potency,[5],inactive
CCCn1cnc2c(NCc3ccccc3)nc(N[C@H](CC)CO)nc21,Potency,[1],inactive
same,Potency,[2],inactive
same,Potency,[3],inactive
same,Potency,[4],inactive
same,Potency,[5],inactive
COC(=O)C1=COC(O[C@@H]2O[C@H](CO)[C@@H](O)[C@H](O)[C@H]2O)/C(=C\COC(=O)c2ccc(OC3OC(CO)C(O)C(O)C3O)c(OC)c2)C1CC(=O)OCCc1ccc(O)cc1 (some centres undefined),Potency,[1],inactive
same,Potency,[2],inactive
same,outcome,[3],inactive [at 11.6 µM]
same,"activity change, negative = thiol reactive",[4],1.89% [at 11.5 µM]
same,"activity, negative = inhibition",[5],4.63% [at 11.6 µM]
CC1=CCC2C(C)(CO)CCCC2(C)C1CC12OC1C(O)C(CO)=CC2O (centres undefined),Potency,[1],inactive
same,Potency,[2],inactive
same,Potency,[3],inactive
same,Potency,[4],inactive
same,Potency,[5],inactive
CCC(C)/C=C(C)/C=C/C1=CC2=C(Cl)C(=O)C(C)(OC(C)=O)C(=O)C2=CN1CCCC(=O)O (centres undefined),Potency,[1],inactive
same,Potency,[2],inactive
same,Potency,[3],inactive
same,Potency,[4],0.367 µM (active)
same,Potency,[5],inactive
CCC(C)/C=C(C)/C=C/C1=CC2=C(Cl)C(=O)C(C)(OC(C)=O)C(=O)C2=CN1C1CCCCN(C(CCC(N)=O)C(=O)O)C1=O (centres undefined),Potency,[1],inactive
same,Potency,[2],inactive
same,Potency,[3],inactive
same,Potency,[4],0.446 µM (active)
same,Potency,[5],inactive
C=C(C)[C@@H](C)[C@H]1O[C@]23C[C@]4(CO2)C(CCC2[C@@]5(C)CC[C@H](O[C@@H]6OC[C@H](O)[C@H](O[C@@H]7O[C@H](CO)[C@@H](O)[C@H](O)[C@H]7O)[C@H]6O[C@@H]6O[C@@H](CO)[C@H](O)[C@H]6O)C(C)(C)C5CC[C@]24C)C3[C@@](C)(O)[C@@H]1OC(C)=O (some centres undefined),Potency,[1],inactive
same,Potency,[2],inactive
same,"activity change, negative = inhibition",[3],4.34% [at 11.6 µM]
same,"activity change, negative = thiol reactive",[4],6.68% [at 11.5 µM]
same,"activity, negative = inhibition",[5],4.88% [at 11.6 µM]
COc1cc(-c2cccc(O)c2)cc2c1OCO2,Potency,[1],inactive
same,Potency,[2],inactive
same,Potency,[3],inactive
same,Potency,[4],26.7 µM (active)
same,Potency,[5],inactive
C=C[C@](C)(CC/C=C(\C)C(=O)O)O[C@@H]1OC[C@H](O)[C@H](O)[C@H]1O,Potency,[1],inactive
same,Potency,[2],inactive
same,Potency,[3],inactive
same,Potency,[4],7.36 µM (active)
same,Potency,[5],inactive
COc1ccc(C(=O)O[C@H]2CC(C)=CC[C@@]3(C)[C@@H](OC(C)=O)C[C@@](O)(C(C)C)[C@H]23)cc1,Potency,[1],inactive
same,Potency,[2],inactive
same,Potency,[3],inactive
same,Potency,[4],inactive
same,Potency,[5],inactive
C[C@@H]1O[C@@H](O[C@H]2[C@H](O)[C@@H](C(=O)O)O[C@@H](O[C@H]3CC[C@@]4(C)C(CC[C@]5(C)C4CC=C4C6CC(C)(C)CC[C@]6(C(=O)O)CC[C@]45C)C3(C)C)[C@@H]2O[C@@H]2O[C@H](CO)[C@@H](O)[C@H](O)[C@H]2O)[C@H](O)[C@H](O)[C@H]1O (some centres undefined),Potency,[1],inactive
same,Potency,[2],inactive
same,outcome,[3],inactive [at 11.6 µM]
same,"activity change, negative = thiol reactive",[4],296% [at 11.5 µM]
same,"activity, negative = inhibition",[5],-0.245% [at 11.6 µM]
CC1CCCC2OC2C(=O)c2c(O)cc(O)cc2CC(=O)O1 (centres undefined),Potency,[1],inactive
same,Potency,[2],inactive
same,Potency,[3],inactive
same,Potency,[4],8.44 µM (active)
same,Potency,[5],inactive
Cc1cc(N2CCCCC2)nc2ccccc12,Potency,[1],inactive
same,Potency,[2],inactive
same,Potency,[3],inactive
same,Potency,[4],inactive
same,Potency,[5],inactive
C[C@]12C=CC(=O)C=C1CC[C@@H]1[C@@H]2[C@@H](O)C[C@@]2(C)[C@H]1CC[C@]2(O)C(=O)COC(=O)CCC(=O)O,Potency,[1],inactive
same,Potency,[2],inactive
same,Potency,[3],inactive
same,Potency,[4],inactive
same,Potency,[5],inactive
CC(CCC1(O)OC2CC3C4CCC5CC(O[C@@H]6O[C@H](CO)[C@@H](O)[C@H](O)[C@H]6O[C@@H]6OC[C@@H](O)[C@H](O)[C@H]6O)C(O)CC5(C)C4CCC3(C)C2C1C)CO[C@@H]1O[C@H](CO)[C@@H](O)[C@H](O)[C@H]1O (some centres undefined),Potency,[1],inactive
same,Potency,[2],inactive
same,"activity change, negative = inhibition",[3],1.24% [at 11.6 µM]
same,"activity change, negative = thiol reactive",[4],-13.7% [at 11.5 µM]
same,"activity, negative = inhibition",[5],4.39% [at 11.6 µM]
CCN(c1cc(C#CCN2CCOCC2)cc(C(=O)NCc2c(C)cc(C)[nH]c2=O)c1C)C1CCC(N(C)CCOC)CC1 (centres undefined),Potency,[1],inactive
same,Potency,[2],inactive
same,Potency,[3],inactive
same,Potency,[4],inactive
same,Potency,[5],inactive
C[C@@H]1O[C@@H](O[C@H]2[C@H](OC(=O)[C@]34CCC(C)(C)C[C@H]3C3=CCC5[C@@]6(C)CC[C@H](O[C@@H]7O[C@H](CO[C@@H]8OC[C@H](O)[C@H](O)[C@H]8O)[C@@H](O)[C@H](O)[C@H]7O)C(C)(C)C6CC[C@@]5(C)[C@]3(C)C[C@H]4O)OC[C@@H](O)[C@@H]2O)[C@H](O)[C@H](O)[C@H]1O[C@@H]1OC[C@H](O)[C@H](O[C@@H]2OC[C@@H](O)[C@H](O)[C@H]2O)[C@H]1O (some centres undefined),outcome,[1],inactive [at 9.52 µM]
same,"activity change, negative = inhibition",[2],-4.93% [at 9.73 µM]
same,"activity change, negative = inhibition",[3],1.47% [at 11.6 µM]
same,"activity change, negative = thiol reactive",[4],146% [at 11.5 µM]
same,"activity, negative = inhibition",[5],-4.62% [at 11.6 µM]
